Data: PubChem BioAssay (NCATS)
Inconclusive results are not listed. A call without a number means that no potency is given here. Values without a mark were called inactive. Active and inactive are the calls of the source. Calls come from the whole dose curve; as a rule, active = well fitted curve in the direction sought with a large enough effect; inconclusive = small, poorly fitted or top-dose-only effect, or another doubt; inactive = no such curve, though single readings can be large; an effect the other way counts as inactive or inconclusive.

Assays:
[1] = biological target: Aldehyde dehydrogenase, mitochondrial (Homo sapiens) (UniProt P05091); experiment: qHTS for Inhibitors of the Aldehyde Dehydrogenase Family (ALDH2) Primary screen (AID 2061308); note: nearly all actives have a fitted effect of over 55% in size
[2] = biological target: Retinaldehyde dehydrogenase 3 (Homo sapiens) (UniProt P47895); experiment: qHTS for Inhibitors of the Aldehyde Dehydrogenase Family (ALDH1A3) Primary screen (AID 2061315)

Row | Compound | Potency [1] | Potency [2] | activity change, negative = inhibition [1] | activity change, negative = inhibition [2]
1 | O=C(Nc1ccc(Cl)c([N+](=O)[O-])c1)Nc1nnc(C2CCCCC2)s1 | inactive | inactive |  | 
2 | N#Cc1ccccc1S(=O)(=O)N1CCN(S(=O)(=O)c2ccc3c(c2)OCCO3)CC1 | inactive | inactive |  | 
3 | CC(=O)c1ccc(C(=O)Nc2nnc(-c3ccco3)o2)cc1 | inactive | inactive |  | 
4 | CN(C)c1ccccc1-c1csc(N2CCC(C(N)=O)CC2)n1 | inactive | inactive |  | 
5 | Cc1ccc(-c2cc(C(=O)Nc3ccc(C(=O)O)cc3)c3ccccc3n2)cc1C | inactive | inactive |  | 
6 | O=C(Nc1ccc2ccccc2c1)Nc1cccc(-c2ccncc2)n1 | inactive | inactive |  | 
7 | O=[S+]([O-])(NC[C@H]1CCC[C@H](CN[S+](=O)([O-])c2c(F)cccc2F)C1)c1ccc2c(c1)OCCO2 | inactive | inactive |  | 
8 | N=c1c2c(ncn1-c1ccccc1)Oc1ccc3ccccc3c1C2c1ccc2c(c1)OCO2 (stereo unspecified) | inactive | inactive |  | 
9 | COc1cccc(C2c3c(ncn(-c4cccc(F)c4)c3=N)Oc3ccc4ccccc4c32)c1 (stereo unspecified) | inactive | inactive |  | 
10 | C[C@@H]1O[C@@H](O[C@@H]2[C@@H](O)[C@H](O[C@H]3CC[C@@]4(C)C(CC[C@]5(C)C4CC=C4[C@@H]6CC(C)(C)CC[C@]6(C(=O)O[C@@H]6O[C@H](CO)[C@@H](O)[C@H](O)[C@H]6O)CC[C@]45C)C3(C)C)O[C@H](C(=O)O)[C@H]2O)[C@H](O)[C@H](O)[C@H]1O (stereo partly specified) | inactive | inactive |  | 
11 | c1nc(NCCCN2CCOCC2)c2cc(-c3ccc4c(c3)OCO4)ccc2n1 | inactive | inactive |  | 
12 | Cc1ccc(OCCn2c(CCNC(=O)c3ccccc3F)nc3ccccc32)cc1 | inactive | inactive |  | 
13 | Cc1cc(C)nc(NC(=S)N2CCN(c3cnc4nccn4c3)CC2)c1 | inactive | inactive |  | 
14 | O=S(=O)(c1ccc2c(c1)OCCO2)N1CCN(S(=O)(=O)c2ccc(F)c(F)c2F)CC1 | inactive | inactive |  | 
15 | C[C@@H]1O[C@@H](O[C@H]2[C@H](OC(=O)[C@]34CCC(C)(C)C[C@H]3C3=CCC5[C@@]6(C)C[C@H](O)[C@H](O[C@@H]7O[C@H](CO)[C@@H](O)[C@H](O)[C@H]7O)[C@](CO)(C(=O)O)C6CC[C@@]5(C)[C@]3(C)C[C@H]4O)OC[C@H](O)[C@@H]2O)[C@H](O)[C@H](O)[C@H]1O[C@@H]1OC[C@@H](O)[C@H](O[C@@H]2OC[C@](O)(CO)[C@H]2O)[C@H]1O (stereo partly specified) |  |  | 7.32% [at 11.2 µM] | 18.8% [at 11.2 µM]
16 | O=C(Nc1nnc(-c2ccncc2)s1)Oc1ccc2ccccc2c1 | inactive | inactive |  | 
17 | O=C(c1c(F)cccc1F)N1CCN(S(=O)(=O)c2ccc3c(c2)OCCO3)CC1 | inactive | inactive |  | 

Row | Compound | Potency [1] | Potency [2] | activity change, negative = inhibition [1] | activity change, negative = inhibition [2]
18 | COc1cccc(Cn2ncc3c4sc(C)cc4n(C)c3c2=O)c1 | inactive | inactive |  | 
19 | Clc1ccc(CSc2nc3ncc(Br)cc3[nH]2)cc1Cl | inactive | inactive |  | 
20 | Cc1cc2c(s1)c1cnn(Cc3cccc(C(F)(F)F)c3F)c(=O)c1n2C | inactive | inactive |  | 
21 | COC(=O)Nc1sc2c(c1-c1nc3ccccc3s1)CCNC2 | inactive | inactive |  | 
22 | O=C(c1ccc2c(c1)ncn2-c1ccc(C(F)(F)F)cc1)N1CCCCC1 | inactive | inactive |  | 
23 | N#Cc1ccc(NC(=O)Nc2nnc(-c3ccncc3)s2)c(Cl)c1 | inactive | inactive |  | 
24 | CC(=O)Nc1ccc(NC(=O)c2cnn3c(C)cc(C)nc23)cc1 | inactive | inactive |  | 
25 | Cc1cc(NS(=O)(=O)c2ccc(NC(=O)Cc3ccc(Cl)c(F)c3)cc2)no1 | inactive | inactive |  | 
26 | CC(=O)Nc1nc(C)c(-c2nc(N3CCCC(O)C3)no2)s1 (stereo unspecified) | inactive | inactive |  | 
27 | COC(=O)C1CCc2sc(NC(=O)Cc3ccccc3)c(C(=O)Nc3ccc(Cl)cc3)c21 (stereo unspecified) | inactive | inactive |  | 
28 | Cn1c(=O)c2c(nc(CN3CCN(C(=O)C4CC4)CC3)n2Cc2cccc(F)c2)n(C)c1=O | inactive | inactive |  | 
29 | Cc1ccnc(NC(=S)NC2CCCN(c3cccc(C(F)(F)F)c3)C2)c1 (stereo unspecified) | inactive | inactive |  | 
30 | O=S(=O)(c1c(F)cccc1F)C1CCN(S(=O)(=O)c2ccc3c(c2)OCCO3)CC1 | inactive | inactive |  | 
31 | O=S(=O)(c1ccc2c(c1)OCCO2)N1CCN(S(=O)(=O)c2ccco2)CC1 | inactive | inactive |  | 
32 | COc1ccc(C(=O)N(Cc2cccs2)Cc2cccs2)c(O)c1 | inactive | inactive |  | 
33 | COc1ccccc1-c1nnc2n1N=C(c1c(OC)cccc1OC)CS2 | inactive | inactive |  | 
